The nature of assay [1]: P. berghei load reduction in hepatocytes – cell-based, HepG2, luciferase luminescence, HepG2 viability, primary screen (AID 624349; in the data active means parasite load remaining mostly below about 12%, no sharp cut-off; inactive means mostly above about 10%;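 further: 100% = mean of DMSO negative control wells on the same plate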). The note with it: P. berghei liver stage in HepG2, luciferase luminescence, concentration not given here; parasite load remaining: stronger effect = lower value; viability: measured here: HepG2 viability without parasites.
Assay [2] in a line: Wnt pathway potentiators raising nuclear beta-catenin – imaging, WNT3A-conditioned medium, mouse C2C12, NPC library, primary screen (AID 1117326; in the data active means nuclear beta-catenin stimulation mostly above about 4.2%, no sharp cut-off; inactive means mostly below about 10%). The settings on record: stronger effect = higher value.
Assay [3] is described as follows: stimulators of insulin release from INS-1E, primary screen, cell-based, 5 mM glucose, NPC library (AID 1117329;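 active means compound raises insulin release from rat beta cells at 5 mM glucose, no numeric limit stated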). The settings on record: rat INS-1E insulin secretion, at 10 µM, stronger effect = higher value.
Assay [4] is described as follows: growth inhibition of GSK3B-pretreated HCT116 cells – cell-based, CellTiter-Glo, 0.2 to 20 µM (AID 1117336;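 active means compounds lowering colon cancer cell viability after pretreatment blocking the GSK3B kinase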). The settings on record: HCT116 viability after GSK3B inhibitor, at 20 µM, stronger effect = higher value. In general terms: In ATP-based viability assays light output follows the ATP content of the culture.
Assay [5] is described as follows: inhibition of endothelial tube formation, primary screen, imaging, VEGF stimulated, CD31 staining, tube area, NPC library (AID 1117340). The note with it: VEGF-stimulated ADSC/ECFC co-culture, at 10 µM, stronger effect = higher value.
Assay [6] in a line: GLP1 release stimulators, primary, NCI-H716, NPC library (AID 1117341;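 active means compound raises GLP1 secretion from the human gut endocrine cells, with no numeric limit stated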). The note with it: NCI-H716 cells, at 10 µM, stronger effect = higher value.
Assay [7] can be described thus: HCT116 colon cancer cell growth inhibition, primary screen, CellTiter-Glo luminescence, NPC library (AID 1117342;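 active means compounds that lower survival of HCT116 colon cancer cells in the luminescence readout, no numeric limit stated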). The settings on record: at 20 µM (top of the series).
Assay [8] is described as follows: reduced SW480 viability measured with CellTiter-Glo, NPC library, primary (AID 1117343;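 active means compounds that lower viability of the colon cancer cells in the luminescence readout, with no numeric limit stated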). The note with it: CellTiter-Glo luminescence; at 20 µM (top of the series) unless noted.
The nature of assay [9]: NPC library primary testing for decreased DLD-1 cell viability via CellTiter-Glo (AID 1117346;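 active means compounds that lower survival of DLD-1 colon cancer cells in the luminescence readout, no cutoff given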). The settings on record: DLD-1 viability, CellTiter-Glo luminescence; at 20 µM (top of the series).
Assay [10] in a line: EMT-state selective cytotoxicity in co-culture – imaging, PC-3E GFP, TEM4-18 mCherry, primary screen (AID 1345086;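 active means compounds killing one labelled cell type while sparing the other, by normalised counts and ratio limits, not self-fluorescent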;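 on all read-outs here: cells exposed to compound for 72 h before imaging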;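 on red/green cell ratio (normalised): normalised mesenchymal count divided by normalised epithelial count so high means epithelial killing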). The note with it: PC-3E GFP / TEM4-18 mCherry co-culture, imaging cell counts, at 1 µM; for red/green cell ratio (normalised): actives lie on both sides, counts scaled to control wells, 1 = unselective.
Assay [11] has as its target NAD(+) hydrolase SARM1 (Homo sapiens) (UniProt Q6SZW1). The assay can be described thus: blocking NAD cleavage by SARM1 SAM-TIR – cell lysate, NAD-Glo luminescence (AID 1508614;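 active means compound whose remaining NAD level is above about 45 nM, limit read from the data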). The note with it: SAM-TIR HEK293T lysate NADase, at 1 µM, stronger effect = higher value.
A short description of assay [12]: galactose survival enhancers in mitochondrial complex I cybrids – cell-based, galactose medium, ATP luminescence, primary screen (AID 1645843;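 active means z-score of at least 1.8 in each of two replicates, scored against plate mean and spread of sample wells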;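 further: positive z means more ATP and so rescue of galactose-driven cybrid death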). The settings on record: complex I mutant cybrid cells, 72 h, stronger effect = higher value.
Assay [13] in a line: viability loss with induced miR-34 in A549 – imaging, A549 dox-inducible miR-34, nuclei and caspase counts, primary screen (AID 1347080;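 active means compounds whose cell count with miR-34 switched on is under 0.7 times the count with it off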). The note with it: A549 miR-34 inducible, Hoechst nuclei count, 48 h.
The mark [14] stands for this setting: measured here: epithelial PC-3E GFP cell survival.
The mark [15] stands for this setting: measured here: mesenchymal TEM4-18 mCherry cell survival.
Where [16] appears, read: stronger effect = lower value, cell number ratio, induced over uninduced.
Setting [17] is: measured here: relative caspase fold change +Dox/-Dox.
Setting [18] is: measured here: total cells with miR-34 induction, stronger effect = lower value.
The mark [19] stands for this setting: measured here: total cells without miR-34 induction.

The term viability denotes a read-out of living cells in per cent, often relative to untreated cells.

Activity calls are given as the source filed them.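 How the source made its calls, unless noted: active means compound that reduces growth-factor-driven endothelial tube area in a mixed cell culture, no cutoff stated; inactive means the rest.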

Sequence of NAD(+) hydrolase SARM1 (Homo sapiens) (Q6SZW1 whole entry, looked up): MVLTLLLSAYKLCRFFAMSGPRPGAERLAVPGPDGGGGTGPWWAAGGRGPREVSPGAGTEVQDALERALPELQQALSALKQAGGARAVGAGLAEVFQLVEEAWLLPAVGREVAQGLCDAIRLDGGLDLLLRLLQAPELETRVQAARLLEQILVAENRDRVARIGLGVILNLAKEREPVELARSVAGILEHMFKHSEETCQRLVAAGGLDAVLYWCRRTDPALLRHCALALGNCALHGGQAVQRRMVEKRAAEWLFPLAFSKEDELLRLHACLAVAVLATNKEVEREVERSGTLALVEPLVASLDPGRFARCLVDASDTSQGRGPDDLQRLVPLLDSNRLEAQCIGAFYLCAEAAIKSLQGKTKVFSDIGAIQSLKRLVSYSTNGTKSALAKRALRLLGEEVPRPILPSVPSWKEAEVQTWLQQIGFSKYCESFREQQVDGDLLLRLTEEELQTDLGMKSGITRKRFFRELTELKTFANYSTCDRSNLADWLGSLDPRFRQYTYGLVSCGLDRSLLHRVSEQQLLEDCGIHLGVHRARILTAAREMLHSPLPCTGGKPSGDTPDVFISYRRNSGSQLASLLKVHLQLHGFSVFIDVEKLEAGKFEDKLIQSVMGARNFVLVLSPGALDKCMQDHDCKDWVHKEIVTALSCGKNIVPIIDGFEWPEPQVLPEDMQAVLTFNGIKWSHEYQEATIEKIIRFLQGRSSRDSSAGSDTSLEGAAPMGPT

With `CC(C)=CCC/C(C)=C/CO`, the parasite load remaining in assay [1] is 123% (inactive). For the same molecule, the viability in assay [1] was found to be 71.1%. The nuclear beta-catenin stimulation in assay [2] (at 10 µM) is -0.1% (inactive); in assay [2] (stimulation, at 2 µM), 3%. Also, the insulin secretion stimulation in assay [3] was 0.7% (inactive). In addition, in assay [4], the viability decrease is -10.3% (inactive). The tube area decrease in assay [5] was 12.4% (inactive). Moreover, the GLP1 secretion stimulation in [6] was -1.8% (inactive). The inhibition of viability in assay [7] is 1.77% (inactive). Also, the viability decrease (inhibition) is -1.7% (inactive) in assay [8] and -8.2% (inactive) in assay [9]. Also, in [10], the red/green cell ratio (normalised) is 0.92 (inactive). Further, the normalised cell number in [10] (setting [14]) was 1.13; in assay [10] (setting [15]) it was 1.03.
As to `Cc1cc(C(C#N)c2ccc(Cl)cc2)c(Cl)cc1NC(=O)c1cc(I)cc(I)c1O` (configuration not stated), the parasite load remaining in assay [1] is 10.9% (inactive). The viability in [1] stood at 94.5%. In addition, the nuclear beta-catenin stimulation in assay [2] (at 10 µM) is 2.4% (inactive); in assay [2] (stimulation, at 2 µM) it was 1.5%. Further, the insulin secretion stimulation in [3] is -0.6% (inactive). In assay [4], the viability decrease was 120% (active). In addition, the tube area decrease in [5] was 111% (active). In addition, the GLP1 secretion stimulation in assay [6] was 14.4% (inactive). Also, the inhibition of viability in assay [7] is 125% (active). Moreover, the viability decrease (inhibition) in assay [8] is 163% (active); in [9], 101% (active). Also, the red/green cell ratio (normalised) in assay [10] was 0.8 (inactive). In addition, the normalised cell number in assay [10] (setting [14]) stood at 1.27; in [10] (setting [15]), 1.02. Besides, the remaining NAD in assay [11] was 10 nM (inactive). Also, the z-score in [12] is 0.12 (inactive).
Regarding `CC(C)CCCC(C)N` (configuration not stated), the parasite load remaining in assay [1] was 30.8% (inactive). Moreover, the viability in assay [1] is 90%. The nuclear beta-catenin stimulation in assay [2] (at 10 µM) is 3.1% (inactive); in assay [2] (stimulation, at 2 µM), 2%. In addition, in assay [3], the insulin secretion stimulation is 4.9% (inactive). The viability decrease in [4] was 2% (inactive). In addition, the tube area decrease in assay [5] is -9.7% (inactive). The GLP1 secretion stimulation in assay [6] is 0% (inactive). The inhibition of viability in assay [7] is -7.6% (inactive). For the same molecule, the viability decrease (inhibition) in assay [8] is -47.3% (active); in assay [9] it was -8.6% (active). Moreover, the red/green cell ratio (normalised) in assay [10] is 1.15 (inactive). In addition, the normalised cell number in assay [10] (setting [14]) was 0.96; in assay [10] (setting [15]), 1.1. In addition, the fold change in [13] (setting [16]) is 0.884 (inactive); in assay [13] (setting [17]), 1.92. In addition, the cell count in assay [13] (setting [18]) was 11300; in assay [13] (setting [19]), 12800. Moreover, the remaining NAD in assay [11] was 10 nM (inactive).
With `OC1C(O)C(O)C(O)C(O)C1O` (configuration not stated), the parasite load remaining in [1] was 41.7% (inactive). In addition, the viability in assay [1] was determined as 104%. Moreover, the nuclear beta-catenin stimulation in assay [2] (at 10 µM) is 2.8% (inactive); in [2] (stimulation, at 2 µM), 0.4%. The insulin secretion stimulation in [3] is 0.4% (inactive). The viability decrease in assay [4] was -3.8% (inactive). The tube area decrease in assay [5] was 3% (inactive). In assay [6], the GLP1 secretion stimulation was -2.7% (inactive). Further, the inhibition of viability in assay [7] is 3.1% (inactive). For the same molecule, the viability decrease (inhibition) in assay [8] is 4.8% (inactive); in assay [9], 0.6% (inactive). The red/green cell ratio (normalised) in assay [10] was 1.17 (inactive). In addition, the normalised cell number in assay [10] (setting [14]) was 0.97; in assay [10] (setting [15]), 1.13. The fold change in assay [13] (setting [16]) is 0.895 (inactive); in [13] (setting [17]), 0.941. Also, the cell count turned out to be 11600 in assay [13] (setting [18]) and 12900 in assay [13] (setting [19]). In assay [11], the remaining NAD was 10 nM (inactive).
In the case of `CC1=C(C/C=C(\C)CCC[C@H](C)CCC[C@H](C)CCCC(C)C)C(=O)c2ccccc2C1=O`, in assay [1], the parasite load remaining was 21.8% (inactive). Besides, the viability in assay [1] was found to be 93.1%. Besides, the nuclear beta-catenin stimulation is 0.3% (inactive) in [2] (at 10 µM) and -0.8% in assay [2] (stimulation, at 2 µM). Moreover, the insulin secretion stimulation in [3] is -2.6% (inactive). Moreover, the viability decrease in [4] was -3.55% (inactive). Further, in assay [5], the tube area decrease is 23.9% (inactive). In assay [6], the GLP1 secretion stimulation is 2.3% (inactive). Moreover, the inhibition of viability in assay [7] is -10.9% (inactive). The viability decrease (inhibition) is -45.3% (inactive) in [8] and -6.65% (inactive) in assay [9]. Besides, in assay [10], the red/green cell ratio (normalised) was 1.1 (inactive). The results for the normalised cell number in assay [10] (setting [14]) and in [10] (setting [15]) were 0.92 and 1.01, respectively. In addition, the fold change is 0.94 (inactive) in assay [13] (setting [16]) and 3.52 in assay [13] (setting [17]). Further, the cell count amounted to 11600 in [13] (setting [18]) and 12300 in [13] (setting [19]). The remaining NAD in assay [11] was 10 nM (inactive).

Values taken from PubChem BioAssay.
